# Bioassay records as filed in PubChem BioAssay.
# TRHR agonist = activates the human TRH receptor; activation, % at 2 µM; AID 493084; TRHR cells, calcium flux fluo-8, FDSS agonist mode; 360,000 compounds, 0.18% hits; further: 0% is about no effect
# Target sequence (P34981 whole entry, looked up): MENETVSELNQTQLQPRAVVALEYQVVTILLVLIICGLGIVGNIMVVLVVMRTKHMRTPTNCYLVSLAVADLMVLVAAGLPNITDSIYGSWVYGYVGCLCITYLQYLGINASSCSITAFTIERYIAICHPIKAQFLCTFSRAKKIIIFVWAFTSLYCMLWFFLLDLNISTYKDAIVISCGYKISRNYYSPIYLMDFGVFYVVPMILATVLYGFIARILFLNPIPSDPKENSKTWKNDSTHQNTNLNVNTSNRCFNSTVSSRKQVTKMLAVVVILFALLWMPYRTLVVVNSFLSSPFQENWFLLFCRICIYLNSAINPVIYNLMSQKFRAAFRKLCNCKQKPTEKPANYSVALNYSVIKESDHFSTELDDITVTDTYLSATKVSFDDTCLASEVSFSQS
#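 TRHR-expressing cells loaded with fluo-8 calcium dye; 23 nL library compound pin-transferred, kinetic FDSS fluorescence (Ex 480/Em 530) recorded about 180 s for agonist-induced calcium release, before a 10 nM TRH EC20 addition for potentiator mode.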
# D1 PAM = human D1 dopamine receptor positive modulation. potentiation, % at 10 µM. HEK293 TREx D1 cells, calcium flux, dopamine EC20 potentiation. 360,000 compounds, 0.036% hits. P21728; in the data active means potentiation above about 30%; further: 0% is about no effect
# TRHR PAM = TRH receptor (human) allosteric enhancement. P34981. TRHR cells, fluo-8 calcium fluorescence, EC20 TRH enhancement. 360,000 compounds, 0.66% hits. enhancement, % at 2 µM; in the data active means enhancement above about 30%; further: 0% is about no effect
#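 Enhancer read-out: after compound pinning and an initial kinetic agonist-mode read, an EC20 of TRH (10 nM final) was injected and fluo-8 calcium signal (Ex 480/Em 530) followed at 1 s/cycle for 100 cycles in TRHR-expressing cells.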
# D1 antag = blocks dopamine activation of the human D1 receptor; P21728; HEK293 TREx D1 cells, calcium flux, dopamine EC80; stronger effect = lower value; activity change, negative = inhibition, % at 10 µM; 360,000 compounds, 3.2% hits; AID 504652; in the data active means activity change below about -30%; further: on the % scale 0 is the no-effect control and ±100 the full control effect
#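 Inducible Hek293 Trex D1 cells (tetracycline, overnight, 30 C). Calcium dye 30–90 min RT. Antagonist mode: EC80 dopamine added after 180 s compound read.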
# D1 ag = agonists of human D1 dopamine receptor. P21728. HEK293 T-REx D1 cells, calcium flux, agonist mode. activation, % at 2 µM. 360,000 compounds, 1% hits. AID 504660; further: 0% is about no effect
#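 Tetracycline-induced HEK293 TREx D1 cells, force-coupled to calcium signalling, were dye-loaded with a no-wash calcium kit. Compound was pin-added after a 10 s baseline. Fluorescence was read kinetically at 1 cycle/s for 180 s, with calcium rises flagged as agonism.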
# Numbers without * were called inactive; . = no result given. An excerpt weighted towards active compounds, which were near 4.7% of everything screened. Unless noted, no stated cut-off is given here; in the data, active means activation above about 30%; inactive means the rest.
SMILES,TRHR agonist,D1 PAM,TRHR PAM,D1 antag,D1 ag
Cc1cccc(NS(=O)(=O)c2cccc(C(=O)N3CCN(c4ccccn4)CC3)c2)c1,0,-7,-5,-3,3
COc1ccc(N(Cc2cccs2)C(=O)COc2ccc(C(C)C)cc2)cc1,2,-1,-2,-18,22
COc1ccc([C@H]2CC(=O)C=C(c3ccc(C)c(F)c3)C2)cc1,4,-2,0,-29,56*
CCOCC(=O)Nc1cccc(OC)c1,0,-1,30*,2,1
CN(CC(=O)Nc1ccc(F)cc1)C(=O)CSc1ccc2c(c1)OCCO2,0,-3,3,1,2
Cc1ccccc1CS(=O)(=O)CCC(=O)NCCCN1CCN(c2ccccc2F)CC1,0,-10,6,-6,-1
Cc1cccc(CNC(=O)c2cnc3c(-c4cccc(C)c4)c(C)nn3c2C)c1,1,-6,2,-33*,0
COC(=O)c1cc(C)sc1NC(=O)CN1CCN(C(=O)C2CCCO2)CC1 (stereo not given),2,-7,-3,-26,0
CCNS(=O)(=O)c1ccc(NC(=O)Cn2nc(C(F)(F)F)cc2C)cc1,1,-2,-2,-39*,7
CCn1c(SCC(=O)NCc2cccs2)nnc1-c1cccs1,0,4,2,-39*,4
COc1ccc(CCNC(=O)c2ccc(Cl)c(S(=O)(=O)N(C)c3ccccc3)c2)cc1,0,-4,-3,-31*,18
O=C(O)c1ccccc1NCc1cccs1,0,0,-1,-5,1
CCCCNc1nc2c(c(=O)n(Cc3ccc(Cl)cc3)c(=O)n2C)n1C,2,-3,-3,11,0
Cc1cccc(-n2ncc(C(=O)N3CCN(C4CCCCC4)CC3)c2C2CCN(C(=O)OC(C)(C)C)CC2)c1,5,-3,-8,-5,0
COc1cc(C(=O)OCCC(C)C)cc(OC)c1O,-1,1,11,6,14
CN(C)C(CNC(=O)c1cc(S(=O)(=O)N(C)c2ccccc2)ccc1Cl)c1cccs1 (stereo not given),0,-8,-6,-44*,12
CCCCOC(=O)c1ccc(NC(=O)c2cc3c(=O)n4cccc(C)c4nc3s2)cc1,0,0,-6,7,2
Cc1ccc(C)c(NC(=O)C(CC(C)C)N2Cc3ccccc3C2=O)c1 (stereo not given),-1,1,-4,-2,11
COc1ccccc1NS(=O)(=O)c1ccc(-c2cnc(C3CC3)o2)cc1,0,-2,2,-25,10
Cc1ccc(CCN2C(=O)CCC2(C)C(=O)NCc2cccnc2)cc1 (stereo not given),0,-3,-2,-20,0
CO/N=C(/c1nonc1N)N1CCN(c2ccc([N+](=O)[O-])cc2)CC1,7,-4,-9,-5,2
O=C(c1ccc(CS(=O)(=O)c2ccc(Br)cc2)o1)N1CCCCCC1,3,.,-4,-24,33*
CC(=O)NC12CC3CC(C1)CC(C(=O)Nc1c(C)n(C)n(-c4ccccc4)c1=O)(C3)C2,0,0,15,-41*,3
O=C(NCCN1CCOCC1)C(=O)NCC1CCCO1 (stereo not given),0,-2,34*,16,5
NC(=O)c1ccc[n+](CC(=O)c2ccccc2)c1,0,3,0,0,2
SMILES,TRHR agonist,D1 PAM,TRHR PAM,D1 antag,D1 ag
Cc1noc(C)c1COC(=O)c1cnc(Cl)c(Cl)c1,-1,-4,-10,-42*,7
Cc1ccc2nc(N3CCC(C(=O)N4CCN(c5cccc(Cl)c5)CC4)CC3)[nH]c2c1,-1,-2,-1,-11,43*
CCc1ccc(C2=CC(c3c(F)cccc3Cl)n3c(nc4ccccc43)N2)cc1 (stereo not given),13,-1,18,-8,39*
C=CCn1c(O)c2ccc(C(=O)N=NC(=O)COc3ccccc3F)cc2c1O,-1,-5,0,-15,4
CCOc1ccc(Nc2nc(N)c([N+](=O)[O-])c(N3CCN(CC)CC3)n2)cc1,0,-7,21,4,0
COc1ccc(N(C(=O)c2ccco2)S(=O)(=O)c2ccc(F)cc2)cc1,1,-10,3,-58*,7
CCn1c(NCc2cccc(Cl)c2)nc2ccccc21,-1,-6,3,-12,2
COc1ccc(CCn2c(S)nc3ccccc3c2=O)cc1,0,8,2,-4,0
CCOC(=O)c1cnc(NCc2ccc(OC)cc2OC)c2ccccc12,0,-1,-9,0,3
CCN(CC)c1ccc(NC(=O)Cn2c3ncccc3c(=O)n2-c2ccccc2)c(C)c1,0,-3,5,1,1
COc1ccc(CC(=O)N2CCc3cc(OC)c(OC)cc3C2COc2ccc(F)cc2)cc1 (stereo not given),0,1,3,1,8
CC(C)(C)n1nc2c(c1NC(=O)c1ccccc1)CS(=O)(=O)C2,1,-15,-5,-41*,0
COc1ccc(CNCC(O)COc2ccc(C(C)(C)c3ccccc3)cc2)cc1 (stereo not given),2,9,12,28,33*
Cc1ccc(-n2nc3c(N4CCCC(C(=O)NCc5ccc(Cl)cc5)C4)nnc(C)c3c2C)cc1 (stereo not given),-1,1,-1,18,2
COCCNC(=S)N1CCN(c2nc(-c3ccc(F)cc3)cs2)CC1,-1,-16,-6,-34*,3
Cc1cc(F)ccc1NC(=O)C1CCC(CNS(=O)(=O)c2ccc3c(c2)CCCC(=O)N3)CC1 (stereo not given),0,-2,-1,-12,2
O=C(CSc1nccc(=O)[nH]1)NCc1ccc2c(c1)OCO2,0,2,3,-35*,2
CCc1ccc(OCCCC(=O)Nc2nccs2)cc1,0,-1,2,-30*,8
COC(=O)C(C(=O)OC)c1ncc(C(F)(F)F)cc1Cl,0,0,-3,5,-1
CCOc1ccccc1N(C)C(=O)Cn1ncc2c([nH]c3ccc(C)cc32)c1=O,0,0,3,-7,3
CCc1ccc(CNC(=O)c2cc3c(s2)-c2ccccc2OC3)cc1,1,-4,6,-25,2
Oc1ccc(Nc2nc(N3CCCC3)c3ccccc3n2)cc1,-1,-10,-1,-40*,1
Cc1nc2ncnn2c(C)c1CCC(=O)O,0,-2,-5,-37*,1
O=C(NCCCn1ccnc1)c1ccc2ccccc2c1,0,-7,-2,-37*,3
